Entries with a potency or affinity are not part of this list.
Assay: reduction of endogenous Shn3 mRNA, dose response, qPCR, Clone20 cells, cherry-pick (AID 743415)
Conditions: overnight; series mostly up to 35 µM; relative Shn3 expression (fraction): at the top concentration;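 active = compounds lowering Shn3 expression whose fitted half-maximal concentration is at most twice the top valid dose; inconclusive = flat partial decrease or an invalid curve fit; inactive = the rest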

Relative Shn3 expression (fraction), inactive:
CCOc1ccc(Cn2nnc(C(=O)Nc3cc(OC)cc(OC)c3)c2N)cc1 1.13
CC(=O)Nc1ccc(OCC(=O)Nc2ccc(Cl)c(S(=O)(=O)N3CCOCC3)c2)cc1 0.846
COc1ccc(-c2cc(C(F)(F)F)nc(S(C)(=O)=O)n2)cc1 0
O=C(COC(=O)c1n[nH]c2ccccc12)Nc1ccc(S(=O)(=O)N2CCCC2)cc1 1.75
Cc1ccccc1C(=O)N1CCN(c2ccc(NC(=O)CSc3ccc(Cl)cc3)cc2)CC1 2.02
CCC(C)c1ccc(S(=O)(=O)N2CCN(C(=O)c3ccc(Cl)c(S(=O)(=O)N4CCOCC4)c3)CC2)cc1 (configuration not stated) 1.15
O=C(c1cc(COc2ccc3ncccc3c2)on1)N1CCCCCC1 0.889
O=C(Nc1nc(-c2ccccc2)cs1)C1CCCCN1S(=O)(=O)c1ccccc1 (configuration not stated) 1.36
CCOC(=O)c1cn(CC(=O)Nc2cccc(Cl)c2C)nn1 0.955
Oc1ccc(-c2n[nH]c(C(F)(F)F)c2-c2ccccc2)c(O)c1 1.47
O=C(Nc1ccc(Cl)cc1)c1cc(S(=O)(=O)N2CCOCC2)cs1 1.29
CC(C)Cn1c(N)c(C(=O)COC(=O)C2Cc3ccccc3CN2S(C)(=O)=O)c(=O)n(C)c1=O (configuration not stated) 1.08
c1ccc(CNc2ncnc3scc(-c4cccs4)c23)nc1 0.593
CCOC(=O)C1CCCN(S(=O)(=O)c2ccc(S(=O)(=O)N3CCCC3)cc2)C1 (configuration not stated) 0.904
CC(C)(C)C(=O)Nc1cc2nn(-c3ccccc3)nc2cc1Cl 0.982
COCOCCn1cc(CN2CCS(=O)(=O)N(Cc3ccc(-c4ccc(Cl)c(Cl)c4)cc3)C(C(C)C)C2=O)nn1 (configuration not stated) 1.43
O=C(Cn1cnc2ccccc21)Nc1cccc(S(=O)(=O)N2CCCC2)c1 0.958
CC(=O)N1c2ccc(S(=O)(=O)N3CCC(C(=O)N4CCN(c5cccc(C(F)(F)F)c5)CC4)CC3)cc2CC1C (configuration not stated) 1.22
COc1cc(NC(=O)c2cccc3c(-c4cccnc4)coc23)cc(OC)c1OC 0.765
CCCn1c(C)cc(C(=O)CN2C(=O)c3ccccc3S2(=O)=O)c1C 1.12
Cc1ccc([C@@H]2CC(=O)[C@@H]3CN(S(=O)(=O)c4ccccc4C)[C@H](c4ccc(Cl)cc4)C[C@@H]3N2S(=O)(=O)c2ccc(C)cc2)cc1 1.34
O=C(Nc1ccc(N2CCOCC2)cc1)c1ccc(Cl)c(S(=O)(=O)N2CCCC2)c1 1.52
CCCCN1CC(COCc2ccccc2)Oc2cccc(Oc3ccc(C(C)C)cc3)c2S1(=O)=O (configuration not stated) 1.44
CC(Sc1nc2ccccc2c(=O)n1C)C(=O)N(C)C1CCCCC1 (configuration not stated) 1.25
COc1ccc(CC(=O)Nc2ccncc2Cl)cc1 0.966
CC1CCCC(NC(=O)c2cccc(S(=O)(=O)N3CCN(c4ccccc4)CC3)c2)C1C (configuration not stated) 1.12
CCOC(=O)c1oc2ccc(S(=O)(=O)n3nc(-c4ccc(OC)cc4)cc3N)cc2c1C 1.18
CCn1c(CNC(=O)c2cc(OC)c(OC)c(OC)c2)cc2cc(C)ccc21 1.06
Cc1ccc(NC(=O)c2cc(S(=O)(=O)NCCC3=CCCCC3)ccc2F)cc1F 1.86
CC(C)(C)C(=O)Nc1ccc(NC(=O)c2ccco2)nc1 0.709
COc1ccc(OC)c(NC(=O)CN(Cc2ccc(F)cc2)C2CCCCC2)c1 1.71
Cc1onc(-c2ccccc2Cl)c1C(=O)N(C)C1CCCCC1 1.02
Cc1ccc(CNC(=O)c2cc3c(C)nc4ccccc4c3o2)cc1 1.06
Nc1ncnc2c1c(-c1ccc(Oc3ccccc3)cc1)cn2C1CCCC1 0.905
CCc1ccccc1NC(=O)COC(=O)c1c(C)nsc1NC 1.31
CCCCNc1cc(C)nc(NCc2ccccc2)n1 3.52
CNc1ccccc1C(C)(C)c1cc(-c2cccc(OC)c2)no1 1.16
